Here are results for nine compounds from PubChem BioAssay (EPA / NIEHS).

Inconclusive results are not listed. Calls of active or inactive are those of the source. How the source made its calls, unless noted: active means hit-call score of the fitted dose curve at least 0.9, where 1 is the maximum; inactive means score below 0.9.

Assay [1] can be described thus: ATG_NFI_CIS: Attagene CIS-FACTORIAL HepG2 Assay for human Nuclear Factor I (NFI) (AID 2282989). The note with it: HepG2 cis-regulatory reporter, NFI response element transcription; actives raise or lower the signal. In short, it runs like this: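 After transient transfection of HepG2 with cis-promoter reporter constructs and 24 h dosing, RNA is reverse-transcribed, amplified, 6-FAM end-labelled and HpaI-digested before capillary analysis. Bidirectional curve fitting against DMSO.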

The target in assay [2] is Myc proto-oncogene protein (Homo sapiens) (UniProt P01106). Kind of assay: ATG_Myc_CIS: Attagene CIS-FACTORIAL HepG2 Assay for human Myelocytomatosis (Myc) Proto-Oncogene Transcription Factor (AID 2282990). As to conditions: HepG2, Attagene cis-reporter transcription factor activity; actives raise or lower the signal. In short, it runs like this:
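Cells of the HepG2 human liver line bear multiple cis-driven reporter transcription units. Reporter mRNA after 24 h exposure is reverse-transcribed, amplified, labelled and resolved by capillary electrophoresis, with gain- or loss-of-signal fitting relative to DMSO.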

The nature of assay [3]: ATG_NF_kB_CIS: Attagene CIS-FACTORIAL HepG2 Assay for human Nuclear Factor Kappa B (NF-kB) (AID 2282991). The note with it: HepG2 Attagene cis-factorial NF-kB reporter mRNA; actives raise or lower the signal. In short, it runs like this:
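Read-out: reporter transcript levels quantified by RT-PCR plus capillary electrophoresis of 6-FAM-labelled, HpaI-cut fragments. Transfected HepG2 cells, 24 h compound exposure, endogenous NF-kB-driven cis element; gain or loss scored versus DMSO.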

Assay [4] is described as follows: ATG_NRF2_ARE_CIS: Attagene CIS-FACTORIAL HepG2 Assay for human Nuclear Factor Erythroid 2 Related Factor 2 (NFR2) response to Antioxidant Response Elements (ARE) (AID 2282992). The note with it: HepG2 Attagene ARE/NRF2 reporter, transcription factor activity; actives raise or lower the signal. The procedure, abridged:
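Readout: reporter mRNA quantified by RT-PCR plus FAM-labelled primer extension, HpaI digestion and capillary electrophoresis, 24 h after dosing transfected HepG2 cells. Gain or loss of signal is fitted bidirectionally against DMSO baseline.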

Assay [5] can be described thus: ATG_Oct_MLP_CIS: Attagene CIS-FACTORIAL HepG2 Assay for human Octamer-Binding Transcription Factor (Oct) (AID 2282993). The note with it: HepG2 Attagene cis-factorial Oct reporter, mRNA; actives raise or lower the signal. In short, it runs like this:
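Cells of the HepG2 line express promoter-controlled reporter sequences whose mRNA levels, after 24 h treatment, are measured by RT-PCR and capillary electrophoresis. Increases and decreases are scored relative to DMSO.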

In assay [6] the target is Cellular tumor antigen p53 (Homo sapiens) (UniProt P04637). The assay can be described thus: ATG_p53_CIS: Attagene CIS-FACTORIAL HepG2 Assay for human p53 Transcription Factor (AID 2282994). The note with it: HepG2 p53 cis-element reporter, Attagene mRNA; actives raise or lower the signal. The procedure, abridged:
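Read-out: reporter mRNA by RT-PCR plus capillary electrophoresis with fluorescence detection. Human HepG2 liver cells carried transfected multi-reporter cis-element constructs, dosed 24 h. Gain or loss of signal fitted bidirectionally against DMSO control.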

The target in assay [7] is human Retinoic Acid Receptor beta (RARb), RARB (gene 5915) (UniProt P10826). The assay can be described thus: ATG_RARb_TRANS: Attagene TRANS-FACTORIAL HepG2 Assay for human Retinoic Acid Receptor beta (AID 2283004; active means hit-call score of the fitted dose curve at least 0.9, where 1 is the maximum). In short, it runs like this:
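Transient transfection of HepG2 with multiple reporter units → chemical dosing, 24 h → total RNA isolation → RT with oligo(dT) → reporter-specific PCR, 6-FAM primer extension, HpaI digest → capillary electrophoresis. Positive direction vs DMSO control.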

The target in assay [8] is Retinoic acid receptor alpha (Homo sapiens) (UniProt P10276). The assay can be described thus: ATG_RARa_TRANS: Attagene TRANS-FACTORIAL HepG2 Assay for human Retinoic Acid Receptor alpha (RARa) (AID 2283005; active means hit-call score of the fitted dose curve at least 0.9, where 1 is the maximum). In short, it runs like this:
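Reporter transcripts, measured by RT-PCR with fluorescent labeling and capillary electrophoresis after 24 h dosing, reflect activity of an exogenous human RARa–GAL4 fusion in transiently transfected HepG2. Fitted for increase relative to DMSO.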

Assay [9] deals with human Retinoic Acid Receptor gamma (RARg), RARG (gene 5916) (UniProt P13631). The assay can be described thus: ATG_RARg_TRANS: Attagene TRANS-FACTORIAL HepG2 Assay for human Retinoic Acid Receptor gamma (RARg) (AID 2283009; active means hit-call score of the fitted dose curve at least 0.9, where 1 is the maximum). In short, it runs like this:
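Transactivation of exogenous RARg-Gal4 fusion measured as reporter transcript induction after 24 h in transfected HepG2 cells. RNA reverse-transcribed, amplified, fluorescently labeled and resolved by capillary electrophoresis; increase relative to DMSO.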

Assay [10] concerns the target human RAR-related Orphan Receptor beta (RORb), RORB (gene 6096) (UniProt Q92753). The assay can be described thus: ATG_RORb_TRANS: Attagene TRANS-FACTORIAL HepG2 Assay for human RAR-related Orphan Receptor beta (RORb) (AID 2283010; active means hit-call score of the fitted dose curve at least 0.9, where 1 is the maximum). In short, it runs like this: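 Read-out is reporter mRNA induction, quantified by RT-PCR with fluorescent capillary electrophoresis, 24 h post-dose in transiently transfected HepG2 expressing exogenous NR-Gal4 chimera. Activity fitted upward versus DMSO.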

Assay [11] deals with human Peroxisome Proliferator-activated Receptor delta (PPARd), PPARD (gene 5467) (UniProt Q03181). Kind of assay: ATG_PPARd_TRANS: Attagene TRANS-FACTORIAL HepG2 Assay for human Peroxisome Proliferator-activated Receptor delta (PPARd) (AID 2283002; active means hit-call score of the fitted dose curve at least 0.9, where 1 is the maximum). In short, it runs like this:
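Cell-based TRANS reporter: HepG2, transient MRTU transfection, 24 h exposure. Readout = reporter mRNA (RT-PCR/CE, 6-FAM). Gain-of-signal fit vs DMSO control.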

Assay [12] deals with human Peroxisome Proliferator-activated Receptor alpha (PPARa), PPARA (gene 5465) (UniProt Q07869). The assay can be described thus: ATG_PPARa_TRANS: Attagene TRANS-FACTORIAL HepG2 Assay for human Peroxisome Proliferator-activated Receptor alpha (PPARa) (AID 2283001; active means hit-call score of the fitted dose curve at least 0.9, where 1 is the maximum;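 on AC50: potency for gain of reporter signal over DMSO so agonist or activator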). The procedure, abridged:
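Reporter transcripts quantified by RT-PCR plus capillary electrophoresis after 24 h treatment, fitted upward relative to DMSO. Cells: human HepG2 transiently carrying multiple GAL4-UAS reporter units driven by NR-Gal4 chimeras.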

The target in assay [13] is Peroxisome proliferator-activated receptor gamma (Homo sapiens) (UniProt P37231). Kind of assay: ATG_PPARg_TRANS: Attagene TRANS-FACTORIAL HepG2 Assay for human Peroxisome Proliferator-activated Receptor-gamma (PPARg) (AID 2283007; active means hit-call score of the fitted dose curve at least 0.9, where 1 is the maximum). In short, it runs like this: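 Read-out: reporter mRNA induction, detected by fluorescence after RT-PCR and capillary electrophoresis. Transiently transfected human HepG2 liver cells carrying a chimeric NR-Gal4 construct were dosed for 24 h; activity was fitted upward relative to DMSO.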
Chain of Peroxisome proliferator-activated receptor gamma (Homo sapiens) (P37231 whole entry, looked up, the tested form may be a part): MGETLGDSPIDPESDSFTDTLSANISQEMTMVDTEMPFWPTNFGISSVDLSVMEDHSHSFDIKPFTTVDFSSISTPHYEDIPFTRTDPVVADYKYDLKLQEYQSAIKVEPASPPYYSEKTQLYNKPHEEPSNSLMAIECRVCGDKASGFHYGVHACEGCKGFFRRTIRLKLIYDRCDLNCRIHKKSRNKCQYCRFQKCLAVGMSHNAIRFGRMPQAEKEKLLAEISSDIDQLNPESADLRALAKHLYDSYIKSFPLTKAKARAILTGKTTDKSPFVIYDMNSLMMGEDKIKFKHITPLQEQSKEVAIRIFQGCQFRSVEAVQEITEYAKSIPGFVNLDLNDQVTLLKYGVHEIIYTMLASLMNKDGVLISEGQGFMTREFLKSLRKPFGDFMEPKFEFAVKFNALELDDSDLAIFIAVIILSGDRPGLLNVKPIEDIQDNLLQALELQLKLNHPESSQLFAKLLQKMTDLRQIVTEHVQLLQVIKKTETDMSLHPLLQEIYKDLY

Assay [14] has as its target Nuclear receptor subfamily 1 group I member 2 (Homo sapiens) (UniProt O75469). Kind of assay: ATG_PXR_TRANS: Attagene TRANS-FACTORIAL HepG2 Assay for human Pregnane X Receptor (PXR) (AID 2283008; active means hit-call score of the fitted dose curve at least 0.9, where 1 is the maximum). In short, it runs like this:
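Trans-factorial format: exogenous NR-Gal4 fusion activity, not endogenous factor, in transfected human HepG2 liver cells. After 24 h dosing, RNA isolated, reverse-transcribed, amplified and resolved by capillary electrophoresis; induction scored versus DMSO.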

Assay [15] can be described thus: BSK_3C_TissueFactor: BioMAP Diversity Plus: 3C Assay for Tissue Factor Biomarker Activity (AID 2282997). The note with it: BioMAP 3C HUVEC, tissue factor biomarker readout; actives raise or lower the signal. In short, it runs like this:
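After a 24 h chemical exposure of primary human umbilical vein endothelial cells, Tissue Factor levels were quantified by ELISA.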

Assay [16] can be described thus: BSK_3C_uPAR: BioMAP Diversity Plus: 3C Assay for Urokinase-type plasminogen activator receptor (uPAR) Biomarker Activity (AID 2282998). As to conditions: BioMAP 3C HUVEC, uPAR biomarker ELISA; actives raise or lower the signal. The procedure, abridged:
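Endothelial primary cells of human umbilical vein origin received test chemical; 24 h later uPAR was assayed by ELISA. Fitting was bidirectional, DMSO as negative control.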
On the technique in general: ELISA stands for enzyme-linked immunosorbent assay.

Assay [17] is described as follows: BSK_3C_VCAM1: BioMAP Diversity Plus: 3C Assay for Vascular cell adhesion molecule 1 (VCAM1) Biomarker Activity (AID 2282999). The note with it: BioMAP 3C HUVEC, VCAM1 ELISA, cytokine-stimulated; actives raise or lower the signal. The procedure, abridged: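 Activity fitted in both directions relative to DMSO, with ELISA measurement of the surface marker on primary HUVEC (3C) at 24 h post-treatment; parallel SRB staining (0.1% SRB, TCA-fixed, 560 nm) flagged overt cytotoxicity.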

Assay [18] can be described thus: BSK_4H_Eotaxin3: BioMAP Diversity Plus: 4H Assay for Eotaxin 3 Biomarker Activity (AID 2283000). As to conditions: primary human endothelial cells (HUVEC); actives raise or lower the signal. In short, it runs like this:
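Chemicals were added to human umbilical vein endothelium cultures, and Eotaxin-3 was quantified by ELISA at 24 h. Values were derived by bidirectional fitting with DMSO serving as negative control and activity baseline.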

Read-out in assay [19]: Intercellular Adhesion Molecule 1 (ICAM1), ICAM1 (gene 3383)
The assay can be described thus: BSK_3C_ICAM1: BioMAP Diversity Plus: 3C Assay for Intercellular Adhesion Molecule 1 (ICAM1) Biomarker Activity (AID 2283003). As to conditions: primary human endothelial cells (HUVEC); actives raise or lower the signal. The procedure, abridged: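 ELISA readout of ICAM1 in human umbilical vein endothelial cells in the 3C system, taken 24 h post-dose. Gain or loss of signal versus DMSO was fitted in both directions, with SRB total-protein staining run in parallel.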

Assay [20] can be described thus: BSK_3C_Proliferation: Cell Proliferation Assessment in the BioMAP Diversity Plus: 3C Assay (AID 2283006).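 Further: potency may reflect either rise or fall in cell number versus DMSO.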 As to conditions: primary human endothelial cells (HUVEC). In short, it runs like this:
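Proliferation as total protein: sulforhodamine B (0.1%) stain of TCA-fixed subconfluent human umbilical vein endothelial cells, absorbance 560 nm, 48 h after dosing. Activity fitted in both directions against DMSO baseline.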

Chain of Cellular tumor antigen p53 (Homo sapiens) (P04637 whole entry, looked up): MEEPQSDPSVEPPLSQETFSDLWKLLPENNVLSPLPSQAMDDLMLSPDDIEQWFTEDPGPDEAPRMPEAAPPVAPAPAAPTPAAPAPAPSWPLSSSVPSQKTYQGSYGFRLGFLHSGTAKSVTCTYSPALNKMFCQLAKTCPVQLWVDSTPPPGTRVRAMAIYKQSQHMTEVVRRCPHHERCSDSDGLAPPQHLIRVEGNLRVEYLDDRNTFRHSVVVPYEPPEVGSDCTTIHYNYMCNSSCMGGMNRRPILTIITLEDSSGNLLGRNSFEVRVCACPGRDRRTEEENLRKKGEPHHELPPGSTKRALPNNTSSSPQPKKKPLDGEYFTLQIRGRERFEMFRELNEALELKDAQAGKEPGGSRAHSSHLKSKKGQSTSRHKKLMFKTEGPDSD
Chain of Myc proto-oncogene protein (Homo sapiens) (P01106 whole entry, looked up): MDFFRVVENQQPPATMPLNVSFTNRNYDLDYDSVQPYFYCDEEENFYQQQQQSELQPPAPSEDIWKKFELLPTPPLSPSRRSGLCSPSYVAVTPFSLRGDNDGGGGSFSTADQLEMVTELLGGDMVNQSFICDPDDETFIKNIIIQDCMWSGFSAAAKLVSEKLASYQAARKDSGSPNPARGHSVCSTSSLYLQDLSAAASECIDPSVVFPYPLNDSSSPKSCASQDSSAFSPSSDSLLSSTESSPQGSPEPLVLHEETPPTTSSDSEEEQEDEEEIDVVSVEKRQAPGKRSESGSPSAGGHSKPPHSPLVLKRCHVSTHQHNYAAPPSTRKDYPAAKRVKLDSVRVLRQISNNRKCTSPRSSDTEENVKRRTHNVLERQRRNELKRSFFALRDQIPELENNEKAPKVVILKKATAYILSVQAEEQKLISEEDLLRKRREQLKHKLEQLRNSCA
Chain of Retinoic acid receptor alpha (Homo sapiens) (P10276 whole entry, looked up, the tested form may be a part): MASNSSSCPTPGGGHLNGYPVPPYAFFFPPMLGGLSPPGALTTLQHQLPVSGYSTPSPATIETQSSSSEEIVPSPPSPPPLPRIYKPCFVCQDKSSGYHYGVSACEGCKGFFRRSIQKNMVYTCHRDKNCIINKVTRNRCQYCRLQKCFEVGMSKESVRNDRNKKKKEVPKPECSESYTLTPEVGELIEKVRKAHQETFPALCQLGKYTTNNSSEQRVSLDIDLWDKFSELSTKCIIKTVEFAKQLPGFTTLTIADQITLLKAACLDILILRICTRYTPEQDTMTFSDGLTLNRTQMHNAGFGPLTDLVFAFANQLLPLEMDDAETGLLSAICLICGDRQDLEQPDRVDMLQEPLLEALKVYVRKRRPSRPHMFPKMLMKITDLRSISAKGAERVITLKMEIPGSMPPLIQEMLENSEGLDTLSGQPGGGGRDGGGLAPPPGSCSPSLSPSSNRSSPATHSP
Chain of human RAR-related Orphan Receptor beta (RORb), RORB (gene 6096) (Q92753 whole entry, looked up, the tested form may be a part): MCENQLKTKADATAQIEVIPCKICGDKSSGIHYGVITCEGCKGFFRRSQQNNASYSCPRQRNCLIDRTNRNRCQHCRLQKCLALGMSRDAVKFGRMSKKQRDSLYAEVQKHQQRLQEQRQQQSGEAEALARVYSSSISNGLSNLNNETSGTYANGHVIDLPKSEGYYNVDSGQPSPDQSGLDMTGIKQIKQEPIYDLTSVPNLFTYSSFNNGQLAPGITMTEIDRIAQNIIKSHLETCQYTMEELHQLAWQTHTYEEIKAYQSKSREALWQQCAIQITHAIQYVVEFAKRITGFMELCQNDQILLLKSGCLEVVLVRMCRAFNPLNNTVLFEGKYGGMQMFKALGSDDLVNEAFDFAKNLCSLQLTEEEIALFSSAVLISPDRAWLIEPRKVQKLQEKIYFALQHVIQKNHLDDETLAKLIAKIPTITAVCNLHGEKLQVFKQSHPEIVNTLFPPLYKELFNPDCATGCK
Chain of human Peroxisome Proliferator-activated Receptor delta (PPARd), PPARD (gene 5467) (Q03181 whole entry, looked up): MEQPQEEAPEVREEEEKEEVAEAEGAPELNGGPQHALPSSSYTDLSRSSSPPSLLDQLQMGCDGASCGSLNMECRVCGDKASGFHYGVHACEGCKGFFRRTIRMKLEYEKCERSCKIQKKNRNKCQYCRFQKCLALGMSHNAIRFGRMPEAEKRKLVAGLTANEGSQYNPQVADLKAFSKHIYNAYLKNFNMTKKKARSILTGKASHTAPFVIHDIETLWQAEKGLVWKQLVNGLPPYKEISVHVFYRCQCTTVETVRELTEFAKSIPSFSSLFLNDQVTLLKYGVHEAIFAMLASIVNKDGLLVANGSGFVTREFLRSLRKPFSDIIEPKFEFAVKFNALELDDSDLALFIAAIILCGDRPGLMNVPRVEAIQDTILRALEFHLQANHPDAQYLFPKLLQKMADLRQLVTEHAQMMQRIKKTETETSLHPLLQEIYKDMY
Chain of human Retinoic Acid Receptor gamma (RARg), RARG (gene 5916) (P13631 whole entry, looked up, the tested form may be a part): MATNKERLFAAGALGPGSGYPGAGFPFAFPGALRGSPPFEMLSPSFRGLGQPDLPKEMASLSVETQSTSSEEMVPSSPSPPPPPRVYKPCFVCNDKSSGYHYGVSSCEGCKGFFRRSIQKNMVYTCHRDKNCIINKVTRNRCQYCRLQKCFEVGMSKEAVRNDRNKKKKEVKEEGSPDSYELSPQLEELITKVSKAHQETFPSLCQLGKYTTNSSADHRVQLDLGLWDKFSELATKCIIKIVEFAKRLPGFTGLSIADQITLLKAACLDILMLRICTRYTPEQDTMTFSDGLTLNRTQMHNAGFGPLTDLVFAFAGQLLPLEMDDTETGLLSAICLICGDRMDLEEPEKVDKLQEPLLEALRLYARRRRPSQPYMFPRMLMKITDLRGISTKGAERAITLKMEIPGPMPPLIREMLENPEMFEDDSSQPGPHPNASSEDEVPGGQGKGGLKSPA
Chain of human Retinoic Acid Receptor beta (RARb), RARB (gene 5915) (P10826 whole entry, looked up): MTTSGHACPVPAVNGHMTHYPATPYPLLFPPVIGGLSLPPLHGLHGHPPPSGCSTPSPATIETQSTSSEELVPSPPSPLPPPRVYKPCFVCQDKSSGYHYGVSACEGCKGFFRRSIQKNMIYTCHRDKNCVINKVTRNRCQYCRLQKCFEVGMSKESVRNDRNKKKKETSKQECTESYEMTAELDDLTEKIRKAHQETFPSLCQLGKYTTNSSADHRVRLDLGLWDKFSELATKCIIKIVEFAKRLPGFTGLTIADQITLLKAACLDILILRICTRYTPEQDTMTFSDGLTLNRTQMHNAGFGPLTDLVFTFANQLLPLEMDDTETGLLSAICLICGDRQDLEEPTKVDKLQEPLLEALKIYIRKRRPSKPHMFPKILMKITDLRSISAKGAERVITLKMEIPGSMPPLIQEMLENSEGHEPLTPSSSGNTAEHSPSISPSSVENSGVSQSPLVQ
Chain of human Peroxisome Proliferator-activated Receptor alpha (PPARa), PPARA (gene 5465) (Q07869 whole entry, looked up, the tested form may be a part): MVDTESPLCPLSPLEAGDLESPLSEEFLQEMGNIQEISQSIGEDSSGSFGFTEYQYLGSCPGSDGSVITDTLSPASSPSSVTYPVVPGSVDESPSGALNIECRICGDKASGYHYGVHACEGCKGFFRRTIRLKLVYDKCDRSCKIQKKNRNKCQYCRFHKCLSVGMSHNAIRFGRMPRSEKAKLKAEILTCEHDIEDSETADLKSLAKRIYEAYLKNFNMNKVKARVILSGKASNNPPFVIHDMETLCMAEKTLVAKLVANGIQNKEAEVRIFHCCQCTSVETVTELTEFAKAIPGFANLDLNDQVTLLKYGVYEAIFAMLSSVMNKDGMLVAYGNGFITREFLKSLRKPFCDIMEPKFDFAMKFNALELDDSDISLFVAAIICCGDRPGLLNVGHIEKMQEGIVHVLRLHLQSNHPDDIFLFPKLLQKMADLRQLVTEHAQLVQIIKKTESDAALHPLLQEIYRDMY
Chain of Nuclear receptor subfamily 1 group I member 2 (Homo sapiens) (O75469 whole entry, looked up, the tested form may be a part): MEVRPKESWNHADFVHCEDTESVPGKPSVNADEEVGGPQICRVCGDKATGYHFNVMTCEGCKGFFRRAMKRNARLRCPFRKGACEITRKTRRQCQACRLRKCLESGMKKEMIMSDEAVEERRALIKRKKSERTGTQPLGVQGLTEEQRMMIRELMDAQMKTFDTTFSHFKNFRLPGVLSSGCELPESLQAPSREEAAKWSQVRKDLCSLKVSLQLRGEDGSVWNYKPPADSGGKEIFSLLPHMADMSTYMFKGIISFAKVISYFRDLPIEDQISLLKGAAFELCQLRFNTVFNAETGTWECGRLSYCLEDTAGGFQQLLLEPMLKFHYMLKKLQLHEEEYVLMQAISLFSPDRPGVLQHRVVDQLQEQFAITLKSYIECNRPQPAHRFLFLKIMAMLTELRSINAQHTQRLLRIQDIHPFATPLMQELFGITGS

With `C=C[Si](C)(C)O[Si](C)(C)C=C`, the call in [1], in assay [2], in assay [3], in [4], in assay [5] and in assay [6] was inactive. Also, the result in assay [7], in [8], in [9] and in assay [10] was inactive.
Take `CC1(C)S[C@@H]2[C@H](NC(=O)COc3ccccc3)C(=O)N2[C@H]1C(=O)O`: the compound was called inactive in assay [1], in assay [2], in [3], in assay [4], in assay [5] and in [6]. The compound was classed as inactive in assay [11] and in [10].
For orientation: AC50 means the concentration at which the activity in the assay is half-maximal. With `O=C(O)c1ccccc1Nc1cccc(C(F)(F)F)c1`, the outcome in assay [1], in assay [2], in [3], in assay [5] and in assay [9] was inactive. In addition, the AC50 is 27.3 µM (active) in assay [4], 13.9 µM (active) in assay [12], 40.1 µM (active) in [11] and 6.64 µM (active) in [13].
For the compound `Cc1cc(C)c(C)c(O)c1`, the compound was classed as inactive in assay [1], in assay [2], in [3], in assay [4], in assay [5] and in assay [6]. In addition, the compound was classed as inactive in assay [7], in assay [13] and in assay [14].
For the compound `Cc1ccc([N+](=O)[O-])cc1S(=O)(=O)O`, the result in assay [1], in [3], in assay [4], in [5], in assay [6] and in assay [13] was inactive. For the same compound, in assay [10], the call was inactive. For the same compound, the concentration at half-maximal activity (AC50) in assay [2] was 165 µM (active).
As to `OCCCS`, the call in assay [1], in assay [2], in assay [3], in assay [4], in assay [5] and in assay [6] was inactive. For the same compound, the result in assay [13] was inactive.
Regarding `O=c1cc(-c2ccccc2)oc2ccccc12`, the compound was classed as inactive in assay [1], in [2], in assay [12], in [11], in [8] and in [9]. Further, the AC50 in assay [3] is 82.3 µM (active); in assay [4], 4.03 µM (active); in assay [5], 52.4 µM (active); in [14], 6.29 µM (active).
For `C#CC1(O)CC[C@H]2[C@@H]3CCC4=CCCC[C@@H]4[C@H]3CC[C@@]21C` (stereo partly drawn), the compound was called inactive in [1], in assay [2], in assay [3], in assay [5], in [11] and in [7]. Further, the result in assay [8] and in [9] was inactive. Also, the AC50 was 22 µM (active) in assay [4]; 8.34 µM (active) in [15]; 9.84 µM (active) in [16]; 10.4 µM (active) in assay [17]; 11.1 µM (active) in assay [18]; 10.7 µM (active) in assay [19]. Further, in assay [20], the concentration at half-maximal activity (AC50) was 11 µM (active).
`CC(=O)Nc1nnc(S(N)(=O)=O)s1`: the compound was called inactive in assay [1], in assay [2], in assay [3], in assay [4], in assay [5] and in [6]. The call in [10] was inactive.
